Measured values published in the supplement of paper PMC4709259.
Where a name gives a salt, the structure may show the parent alone. ± gives the standard deviation.

Legend:
[1] = system: Jurkat; assay: mean cell size (FSC-A) relative to DMSO control (fraction of control); higher = larger cells; details: 48 h
How it was run: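 Jurkat cells at 600 cells/µl were incubated for 1 h and then treated for 48h with the Enzo Screen-Well FDA Approved Drug Library v2.0 at 25µM, with DMSO at 0.9% (v/v) final. Compounds that reduced counts below 20% of controls were retested in 10-fold dilutions down to 25nM. Cell count and mean cell size, taken as forward scatter area, were measured by flow cytometry relative to solvent-only controls. Each plate carried 6-12 controls, and values are means of 3 biological replicates.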

[2] = system: Jurkat; assay: cell count relative to DMSO control (fraction of control); higher = more cells (less growth inhibition); details: 48 h

| SMILES | mean cell size [1] | cell count [2] |
| --- | --- | --- |
| CC(COc1ccccc1)N(CCCl)Cc1ccccc1 (centres undefined) [Phenoxybenzamine·HCl] (concentration: 25 µM) | 0.965 ± 0.021 | 0.746 ± 0.08 |
| COc1cccc2c1C(=O)c1c(O)c3c(c(O)c1C2=O)C[C@@](O)(C(C)=O)C[C@@H]3O[C@H]1C[C@H](N)[C@H](O)[C@H](C)O1 [Daunorubicin·HCl] (concentration: 25 nM) | 1.04 ± 0.037 | 0.711 ± 0.11 |
| CCN(CC)C(=O)C1(c2ccccc2)CC1CN (centres undefined) [Milnacipran·HCl] (concentration: 25 µM) | 0.977 ± 0.032 | 0.792 ± 0.1 |
| CNC(=C[N+](=O)[O-])NCCSCc1csc(CN(C)C)n1 [Nizatidine] (concentration: 25 µM) | 0.976 ± 0.011 | 0.809 ± 0.02 |
| O=c1[nH]cc(F)c(=O)[nH]1 [Fluorouracil (5-Fluorouracil)] (concentration: 25 µM) | 1.12 ± 0.037 | 0.379 ± 0.023 |
| O=C(O)C[C@H](O)C[C@H](O)/C=C/c1c(C2CC2)nc2ccccc2c1-c1ccc(F)cc1 [Pitavastatin Calcium] (concentration: 25 µM) | 0.9938 ± 0.0093 | 0.647 ± 0.065 |
| CC1(C)C[C@@H]1C(=O)N/C(=C\CCCCSC[C@H](N)C(=O)O)C(=O)O [Cilastatin·Na] (concentration: 25 µM) | 0.942 ± 0.011 | 1.03 ± 0.092 |
| Nc1nc2c(ncn2COC(CO)CO)c(=O)[nH]1 [Ganciclovir] (concentration: 25 µM) | 1.022 ± 0.0079 | 0.51 ± 0.1 |
| COC(=O)N[C@H](C(=O)N[C@@H](Cc1ccccc1)[C@@H](O)CN(Cc1ccc(-c2ccccn2)cc1)NC(=O)[C@@H](NC(=O)OC)C(C)(C)C)C(C)(C)C [Atazanavir] (concentration: 25 µM) | 1.04 ± 0.052 | 0.658 ± 0.054 |
| Cc1cn(-c2cc(NC(=O)c3ccc(C)c(Nc4nccc(-c5cccnc5)n4)c3)cc(C(F)(F)F)c2)cn1 [Nilotinib] (concentration: 25 µM) | 0.979 ± 0.037 | 0.762 ± 0.086 |
| O=C1c2cccc3c2[C@H](CCC3)CN1[C@@H]1CN2CCC1CC2 [Palonosetron·HCl] (concentration: 25 µM) | 1.07 ± 0.033 | 0.721 ± 0.022 |
| CN(C/C=C/c1ccccc1)Cc1cccc2ccccc12 [Naftifine·HCl] (concentration: 25 µM) | 0.956 ± 0.028 | 0.848 ± 0.089 |
| NCCC(O)(P(=O)(O)O)P(=O)(O)O [Pamidronate Disodium  Pentahydrate (Pamidronic Acid)] (concentration: 25 µM) | 0.967 ± 0.034 | 0.822 ± 0.023 |
| OC[C@H]1O[C@@H](n2cnc3c2N=CNC[C@H]3O)C[C@@H]1O [Pentostatin] (concentration: 25 µM) | 0.959 ± 0.029 | 1.14 ± 0.024 |
| COc1cc([C@@H]2c3cc4c(cc3[C@@H](O[C@@H]3O[C@@H]5CO[C@@H](c6cccs6)O[C@H]5[C@H](O)[C@H]3O)[C@H]3COC(=O)[C@H]23)OCO4)cc(OC)c1O [Teniposide] (concentration: 25 nM) | 1.25 ± 0.033 | 0.478 ± 0.044 |
| CC(C)(C)NC[C@H](O)c1ccc(O)c(CO)c1 [Levalbuterol·HCl] (concentration: 25 µM) | 0.929 ± 0.03 | 1.14 ± 0.14 |
| CCc1ccc(CCOc2ccc(CC3SC(=O)NC3=O)cc2)nc1 (centres undefined) [Pioglitazone·HCl] (concentration: 25 µM) | 0.966 ± 0.039 | 0.906 ± 0.16 |
| O=C(O)c1cn(C2CC2)c2cc(N3CCNCC3)c(F)cc2c1=O [Ciprofloxacin] (concentration: 25 µM) | 0.9157 ± 0.008 | 1.04 ± 0.13 |
| CC(C)OC(=O)CCC/C=C\C[C@@H]1[C@@H](CC[C@@H](O)CCc2ccccc2)[C@H](O)C[C@@H]1O [Latanoprost] (concentration: 25 µM) | 0.981 ± 0.046 | 0.534 ± 0.18 |
| O=C1CN(/N=C/c2ccc([N+](=O)[O-])o2)C(=O)N1 [Nitrofurantoin] (concentration: 2.5 µM) | 0.955 ± 0.019 | 0.66 ± 0.029 |
| CNCC[C@@H](Oc1ccccc1C)c1ccccc1 [Atomoxetine·HCl] (concentration: 25 µM) | 0.996 ± 0.05 | 0.81 ± 0.12 |
| CC(C)NCC(O)COc1ccc(CCOCC2CC2)cc1 (centres undefined) [Betaxolol·HCl] (concentration: 25 µM) | 1.01 ± 0.038 | 0.95 ± 0.17 |
| Cc1ccc(C(=O)c2ccc(CC(=O)O)n2C)cc1 [Tolmetin·Na] (concentration: 25 µM) | 0.964 ± 0.035 | 0.912 ± 0.11 |
| CC(C)(C)NC[C@H](O)COc1cccc2c1CCCC2=O [Levobunolol·HCl] (concentration: 25 µM) | 0.964 ± 0.056 | 1.11 ± 0.03 |
| CN(C/C=C/C#CC(C)(C)C)Cc1cccc2ccccc12 [Terbinafine·HCl] (concentration: 25 µM) | 0.947 ± 0.018 | 0.947 ± 0.08 |
| CNC[C@H](O)c1cccc(O)c1 [Phenylephrine] (concentration: 25 µM) | 0.999 ± 0.036 | 0.873 ± 0.15 |

| SMILES | mean cell size [1] | cell count [2] |
| --- | --- | --- |
| CN1CCc2cccc3c2[C@H]1Cc1ccc(O)c(O)c1-3 [Apomorphine·HCl Hemihydrate] (concentration: 2.5 µM) | 1.031 ± 0.0071 | 0.444 ± 0.071 |
| COc1cc(C)c(/C=C/C(C)=C/C=C/C(C)=C/C(=O)O)c(C)c1C [Acitretin] (concentration: 25 µM) | 0.883 ± 0.021 | 0.625 ± 0.11 |
| CC=CC(=O)N(CC)c1ccccc1C [Crotamiton] (concentration: 25 µM) | 0.972 ± 0.034 | 0.809 ± 0.17 |
| O=C1NC(c2ccccc2)(c2ccccc2)C(=O)N1COP(=O)(O)O [Fosphenytoin·Na Pentahydrate] (concentration: 25 µM) | 0.887 ± 0.058 | 0.498 ± 0.074 |
| Cn1cnc([N+](=O)[O-])c1Sc1ncnc2[nH]cnc12 [Azathioprine] (concentration: 25 µM) | 1.02 ± 0.036 | 0.782 ± 0.088 |
| C[N+]1(C)CCC(OC(=O)C(O)(c2ccccc2)C2CCCC2)C1 (centres undefined) [Glycopyrrolate Iodide] (concentration: 25 µM) | 0.995 ± 0.037 | 0.838 ± 0.061 |
| CC1(C)O[C@@H]2[C@@H](CO[C@@]3(COS(N)(=O)=O)OC(C)(C)O[C@@H]23)O1 [Topiramate] (concentration: 25 µM) | 0.969 ± 0.024 | 1.14 ± 0.14 |
| Clc1ccc2c(c1)CCc1cccnc1C2=C1CCNCC1 [Desloratadine] (concentration: 25 µM) | 1 ± 0.05 | 0.702 ± 0.045 |
| CC(C[N+](C)(C)C)OC(N)=O (centres undefined) [Bethanechol Chloride] (concentration: 25 µM) | 0.926 ± 0.034 | 0.393 ± 0.12 |
| C=C1/C(=C\C=C2/CCC[C@]3(C)[C@@H]([C@H](C)CCCC(C)(C)O)CC[C@@H]23)C[C@@H](O)C[C@@H]1O [Calcitriol] (concentration: 25 µM) | 0.8848 ± 0.0063 | 0.893 ± 0.088 |
| CCN(CC)CCOc1ccc(C(=C(Cl)c2ccccc2)c2ccccc2)cc1 [Clomiphene Citrate] (concentration: 25 µM) | 0.897 ± 0.013 | 0.793 ± 0.056 |
| CO[C@@]1(NC(=O)Cc2cccs2)C(=O)N2C(C(=O)O)=C(COC(N)=O)CS[C@@H]21 [Cefoxitin·Na] (concentration: 25 µM) | 0.939 ± 0.031 | 0.89 ± 0.037 |
| CC(C)(C)NC(=O)[C@H]1CC[C@H]2[C@@H]3CC[C@H]4NC(=O)C=C[C@]4(C)[C@H]3CC[C@]12C [Finasteride] (concentration: 25 µM) | 0.978 ± 0.046 | 0.684 ± 0.12 |
| CC(=O)O[C@@]12CO[C@@H]1C[C@H](O)[C@@]1(C)C(=O)[C@H](O)C3=C(C)[C@@H](OC(=O)[C@H](O)[C@@H](NC(=O)OC(C)(C)C)c4ccccc4)C[C@@](O)([C@@H](OC(=O)c4ccccc4)[C@H]21)C3(C)C [Docetaxel (Taxotere)] (concentration: 25 nM) | 1.14 ± 0.035 | 0.518 ± 0.052 |
| CC#C[C@]1(O)CC[C@H]2[C@@H]3CCC4=CC(=O)CCC4=C3[C@@H](c3ccc(N(C)C)cc3)C[C@@]21C [Mifepristone] (concentration: 25 µM) | 0.903 ± 0.021 | 0.424 ± 0.054 |
| Fc1ccc([C@@H]2CCNC[C@H]2COc2ccc3c(c2)OCO3)cc1 [Paroxetine·HCl] (concentration: 2.5 µM) | 1.01 ± 0.059 | 0.24 ± 0.057 |
| CC(C)(C(=O)O)c1ccc(C(O)CCCN2CCC(C(O)(c3ccccc3)c3ccccc3)CC2)cc1 (centres undefined) [Fexofenadine·HCl] (concentration: 25 µM) | 0.996 ± 0.041 | 0.725 ± 0.024 |
| O=C(O)CCCc1ccccc1 [Sodium Phenylbutyrate] (concentration: 25 µM) | 0.936 ± 0.024 | 1.05 ± 0.12 |
| NC(=O)N[C@@H](CCC(=O)O)C(=O)O [Carglumic Acid] (concentration: 25 µM) | 0.936 ± 0.037 | 0.806 ± 0.1 |
| NC(=O)OCC(COC(N)=O)c1ccccc1 [Felbamate] (concentration: 25 µM) | 1.02 ± 0.053 | 0.755 ± 0.16 |
| CN(C)c1nc(N(C)C)nc(N(C)C)n1 [Altretamine] (concentration: 25 µM) | 0.945 ± 0.019 | 0.555 ± 0.077 |
| O=C1Nc2ccc(Cl)cc2[C@@](C#CC2CC2)(C(F)(F)F)O1 [Efavirenz] (concentration: 25 µM) | 0.9 ± 0.017 | 0.628 ± 0.019 |
| CN1CCN2c3ncccc3Cc3ccccc3C2C1 (centres undefined) [Mirtazapine] (concentration: 25 µM) | 0.958 ± 0.033 | 0.951 ± 0.02 |
| CN1CCC(=C2c3ccccc3CC(=O)c3sccc32)CC1 [Ketotifen Fumarate] (concentration: 25 µM) | 0.96 ± 0.017 | 0.856 ± 0.071 |
| C=CC[C@@H]1/C=C(\C)C[C@H](C)C[C@H](OC)[C@H]2O[C@@](O)(C(=O)C(=O)N3CCCC[C@H]3C(=O)O[C@H](/C(C)=C/[C@@H]3CC[C@@H](O)[C@H](OC)C3)[C@H](C)[C@@H](O)CC1=O)[C@H](C)C[C@@H]2OC [Tacrolimus (Fk506)] (concentration: 25 µM) | 0.83 ± 0.065 | 0.408 ± 0.045 |
| S=c1[nH]cnc2nc[nH]c12 [Mercaptopurine Hydrate] (concentration: 25 µM) | 1.08 ± 0.047 | 0.792 ± 0.1 |
